Screening data: PubChem, Sanford-Burnham Center for Chemical Genomics
PLAP activator: PLAP enzyme activators, biochemical, luminescence, HTS; Alkaline phosphatase, placental type (Homo sapiens), P05187; purified PLAP enzyme, luminescent substrate read-out; active compounds read high; activation fold at 20 µM; hit rate 1.2% among 96,000; in the data active = activation fold above about 2
CYP2C19 inh: blockers of cytochrome P450 2C19 activity – biochemical, luminescence, ADME assay, primary screen. P33261. CYP2C19 Supersomes, luciferin-H EGE luminescence, 30 min. inhibition, % at 5 µM. hit rate 21% among 96,000;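 active = CYP2C19 inhibition above a set limit at 5 µM in the primary screen, cut at about 50% in these data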;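 also: plate controls were negative control wells for no effect and 2.5 mM tranylcypromine positive control for full effect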
Target sequence (P33261 whole entry, looked up): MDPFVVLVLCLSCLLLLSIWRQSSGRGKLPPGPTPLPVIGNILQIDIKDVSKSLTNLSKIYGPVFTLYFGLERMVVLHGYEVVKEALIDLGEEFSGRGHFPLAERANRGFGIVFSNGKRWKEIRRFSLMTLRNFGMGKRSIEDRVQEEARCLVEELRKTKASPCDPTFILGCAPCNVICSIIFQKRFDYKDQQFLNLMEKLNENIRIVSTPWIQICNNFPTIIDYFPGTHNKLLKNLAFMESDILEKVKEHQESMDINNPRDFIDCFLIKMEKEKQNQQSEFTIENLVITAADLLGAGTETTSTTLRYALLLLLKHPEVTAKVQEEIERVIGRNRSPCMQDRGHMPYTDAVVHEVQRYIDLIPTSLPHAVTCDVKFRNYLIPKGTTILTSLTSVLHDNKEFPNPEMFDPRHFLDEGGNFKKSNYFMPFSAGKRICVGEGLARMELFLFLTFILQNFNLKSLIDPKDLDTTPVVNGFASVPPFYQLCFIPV
CYP2C9 inhib: blockers of cytochrome P450 2C9 activity – biochemical, luminescence, ADME assay, primary screen | AID 777, 2007 | hit rate 20% among 96,000 | P11712 | CYP2C9 Supersomes, luciferin-H conversion | inhibition, % at 5 µM;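 active = blocking of liver enzyme CYP2C9 beyond about 50% at 5 µM, limit read from the data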
CYP2C19 act: human CYP2C19 activators, primary screen, biochemical, luminescence; 96,000 tested, under 10 active; recombinant CYP2C19, luciferin-H EGE luminescence; active compounds read high; 0 = fully inhibited enzyme, 1 = untreated enzyme; activation factor at 5 µM; Cytochrome P450 2C19 (Homo sapiens), P33261;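 active = activation factor of at least 2 at 5 µM in the primary screen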;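 also: 0 = wells with 2.5 mM tranylcypromine and 1 = vehicle-only wells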
CYP2C9 act: human CYP2C9 activators, primary screen, biochemical, luminescence; activation factor at 5 µM; recombinant CYP2C9, luciferin-H conversion; active compounds read high; factor 1 = untreated enzyme, 0 = blocked; hit rate 1.4% among 96,000;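 active = activation factor of 2 or more for CYP2C9 at a 5 µM dose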;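 also: 0 = sulfaphenazole-blocked wells and 1 = vehicle-only wells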
* = called active by the depositor; nt = not tested or not shown. Hits are enriched below; roughly 31% of the tested compounds scored in any of these assays.

SMILES	PLAP activator	CYP2C19 inh	CYP2C9 inhib	CYP2C19 act	CYP2C9 act
N#Cc1nc(-c2cccc3ccccc23)oc1N1CCCCC1	0.9	-6	-5	1.1	1.1
Cc1ccc(-c2n[nH]c(=S)n2Cc2ccccc2)cc1	1.2	27	38	0.7	0.6
COc1cccc(-c2noc(-c3cccnc3)n2)c1	0.9	24	18	0.8	0.8
O=C(CCc1nc2ccccc2c(=O)[nH]1)OCc1nnc(-c2ccccc2)o1	1.1	-12	-12	1.1	1.1
O=C(CSc1nnc(-c2cccnc2)n1Cc1ccco1)c1ccc2ccccc2c1	1.4	24	48	0.8	0.5
COc1ccc(-c2noc(CCCOc3ccc(Cl)cc3Cl)n2)cc1	1	2	-23	1	1.2
O/N=C/c1cccn1-c1ccc(O)cc1	1.1	46	-199	0.5	3*
Cc1cccn2cc(-c3ccc(F)cc3)nc12	0.9	67*	38	0.3	0.6
O=C(c1cccc(C(=O)N2CCN(c3ccccc3F)CC2)n1)N1CCN(c2ccccc2F)CC1	1.6	90*	86*	0.1	0.1
COC(=O)c1ccccc1NC(=O)c1cc(-c2ccc(C)cc2)on1	0.8	8	-34	0.9	1.3
CCOC(=O)N1CCC(c2cc(=O)n3[nH]c(-c4ccccc4)cc3n2)CC1	1.1	-8	66*	1.1	0.3
Cn1c(Oc2ccccc2NCc2cccc(Br)c2)cc(=O)n(C)c1=O	1.5	45	41	0.6	0.6
C=CCn1c(SCc2ccc3c(c2)OCO3)nc2scc(-c3ccco3)c2c1=O	0.9	43	25	0.6	0.8
C=CCCC(=O)Nc1nc(C)c(-c2csc(Nc3ccccc3OC)n2)s1	0.9	17	57*	0.8	0.4
COc1cc(COCC(O)CN2CCOCC2)cc(OC)c1OC (configuration not stated)	1	9	-10	0.9	1.1
COc1cc(CN2CCC(C(=O)NC3CCCC3)CC2)ccc1O	1.5	-8	-17	1.1	1.2
O=C(Nc1cccnc1)c1cccs1	1	4	-8	1	1.1
Nc1ccc2c3c(cccc13)CC2	1.2	4	-11	1	1.1
CC(=O)Nc1sc2c(c1C#N)CCCC2	1	-3	0	1	1
N#C/C=C1/NC(=O)c2ccccc2S1	1.1	9	62*	0.9	0.4
O=C(Nc1c(C(=O)Nc2cccc(F)c2)oc2ccccc12)c1ccc2c(c1)OCO2	1.2	8	15	0.9	0.9
O=C(O)c1ccc(CNCc2cccc(Cl)c2Cl)cc1	1.4	9	-8	0.9	1.1
CC(Oc1ccccc1Cl)c1nnc(N)s1 (configuration not stated)	1	-2	-22	1	1.2
Oc1ccc(/C=N/n2c3ccccc3c3ccccc32)cc1	0.9	20	73*	0.8	0.3
CCCCCCNc1nc(NCc2ccco2)nc(OCC)n1	1.1	71*	79*	0.3	0.2
SMILES	PLAP activator	CYP2C19 inh	CYP2C9 inhib	CYP2C19 act	CYP2C9 act
CS(=O)(=O)N(Cc1ccco1)CC(O)Cn1cc(C=O)c2ccccc21 (configuration not stated)	0.9	35	16	0.6	0.8
C=CCn1c(SCC(=O)C(C)(C)C)nnc1-c1cccs1	1	76*	19	0.2	0.8
CCn1c(C(=O)N2CCCC(C(=O)NCCc3ccc(C)cc3)C2)cc2sccc21 (configuration not stated)	1.4	25	50*	0.8	0.5
O=C(Nc1ncnc2c1ncn2C1OC(COC(=O)c2ccccc2)C(F)C1O)c1ccccc1 (configuration not stated)	1.6	80*	86*	0.2	0.1
Cc1occc1C(=O)NCc1cccc(CNC(=O)c2ccoc2C)c1	1.1	10	10	0.9	0.9
CC(C)(C)SCCNS(=O)(=O)c1ccc2ccccc2c1	0.5	86*	-166	0.1	2.7*
CC(C)OC(=O)[C@H]1[C@H](c2ccc(Cl)cc2)[C@@](C#N)(C(N)=O)[C@@H]2C=CC(C(N)=O)=CN21	1.1	25	-3	0.8	1
COc1ccccc1OCCn1c(CO)nc2ccccc21	1	56*	18	0.4	0.8
COc1ccc(S(=O)(=O)N2CCN(c3ccccn3)CC2)cc1OC	1.1	70*	37	0.3	0.6
Cc1ccc(C(=O)N/C(=C\c2cccs2)C(=O)NCCCn2ccnc2)cc1C	1.1	48	54*	0.5	0.5
COC(=O)c1ccc(Oc2cc(C)nc(NCc3ccccc3)n2)cc1	0.9	13	7	0.9	0.9
Cc1ccc(SCC(=O)Nc2ccc(-c3nnc(-c4ccco4)o3)cc2)cc1	0.8	36	90*	0.6	0.1
CCOc1ccc(Cl)cc1S(=O)(=O)N1CCN(c2ccc(F)cc2)CC1	1	100*	-143	0	2.4*
Cc1ccc(C(=O)O)cc1N1C(=O)c2cccc3cc(Br)cc(c23)C1=O	1.1	12	7	0.9	0.9
Cn1c(=O)c2c(SCC(=O)NCc3ccco3)nc(CC(C)(C)C)nc2n(C)c1=O	1.4	59*	52*	0.4	0.5
OCCN1CCN(CC(O)COc2ccc3ccccc3c2)CC1 (configuration not stated)	1.2	-13	-28	1.1	1.3
CCOC(=O)C1=C(C)N=c2s/c(=C\c3ccc(OC(C)=O)c(OCC)c3)c(=O)n2C1/C=C/c1ccccc1 (configuration not stated)	1	39	72*	0.6	0.3
Cc1c(CN(C)CCc2ccccc2)c(=O)n(-c2ccccc2)n1C	1.3	-13	-16	1.1	1.2
COc1ccc(CC(=O)N2CCCc3ccccc32)cc1OC	1	38	-14	0.6	1.1
O=C(Nc1ccc(-c2nc3c(ccc4ccccc43)o2)cc1)c1ccco1	1.3	16	-45	0.8	1.5
CCc1ccccc1NC(=O)N[C@@H](C)C(=O)OC	0.9	7	3	0.9	1
CC(=O)/C=C1\SC(CC(=O)O)C(=O)N1c1ccccc1 (configuration not stated)	0.9	-4	2	1	1
N#Cc1c(C(F)(F)F)cc(-c2ccco2)nc1SCc1ccccn1	1.1	10	22	0.9	0.8
CCC1c2ccc(C)n2CCN1C(=O)Nc1ccccc1C(=O)OC (configuration not stated)	1.7	86*	59*	0.1	0.4
Cc1nnc(NC(=O)Cc2cccs2)s1	1	0	-3	1	1
COc1ccccc1-c1c(C(F)(F)F)oc2cc(OC(=O)c3cccc([N+](=O)[O-])c3C)ccc2c1=O	1.1	76*	73*	0.2	0.3
O=S(=O)(NCC1CCCO1)c1ccc(Br)s1 (configuration not stated)	1	71*	-15	0.3	1.1
